Laboratory results as given in PubChem BioAssay (NCATS).
Several values for one entry are separate records, joined by “and”; a condition that tells them apart may be missing. Equal values may be shown once. Inconclusive results are not listed. Activity calls are given as the source filed them. The call rests on the fitted dose curve; in most records, active means well fitted curve in the direction sought with a large enough effect; inconclusive means small, poorly fitted or top-dose-only effect, or another doubt; inactive means no such curve, though single readings can be large; an effect the other way counts as inactive or inconclusive.

Key:
[1] = Quantitative highthroughput screen to assess conditional lethalithy of NOMO1 cells grown in RPMI1640 with untreated serum (RPMI+s) (AID 1963876); further: nearly all actives have a fitted effect of over 35% in size; further: potency means the concentration at half of the fitted maximal effect;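 on viability: 100% = DMSO wells and 0% = empty wells without cells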
Method in brief: (§1)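 Each medium arm—HPLM with 10% dialyzed FBS, or RPMI1640 with 5 mM glucose and 10% untreated or dialyzed FBS—was screened against an 11-point, 3-fold compound titration for 48 h at 37 °C, with CellTiter-Glo luminescence as endpoint.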

[2] = Quantitative highthroughput screen to assess conditional lethalithy of NOMO1 cells grown in RPMI1640 with dialyzed fetal bovine serum (RPMI+ds) (AID 1963877); further: nearly all actives have a fitted effect of over 30% in size; further: potency means the concentration at half of the fitted maximal effect;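 on viability: series mostly up to about 46 µM; 100% = DMSO control wells and 0% = empty wells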
Method in brief: as §1

[3] = Quantitative highthroughput screen to assess conditional lethalithy of NOMO1 cells grown in Human Plasma-Like Medium with dialyzed fetal bovine serum (HPLM+ds) (AID 1963878); further: nearly all actives have a fitted effect of over 35% in size; further: potency means the concentration at half of the fitted maximal effect;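 on viability: 100% = DMSO wells and 0% = empty wells on each plate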
Method in brief: as §1

[4] = Quantitative highthroughput screen to assess conditional lethalithy of P12 Ichikawa cells grown in Human Plasma-Like Medium with dialyzed fetal bovine serum (HPLM+ds) (AID 1963879); details: Potency: viability; further: nearly all actives have a fitted effect of over 35% in size; further: potency means the concentration at half of the fitted maximal effect; on viability: series mostly up to about 46 µM
Method in brief: as §1

[5] = Quantitative highthroughput screen to assess conditional lethalithy of P12 Ichikawa cells grown in RPMI1640 with dialyzed fetal bovine serum (RPMI+ds) (AID 1963880); details: Potency: P12-Ichikawa viability; further: nearly all actives have a fitted effect of over 35% in size; further: potency means the concentration at half of the fitted maximal effect;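 on viability: 100% = DMSO wells and 0% = empty wells on each plate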
Method in brief: as §1

[6] = Quantitative highthroughput screen to assess conditional lethalithy of P12 Ichikawa cells grown in RPMI1640 with untreated serum (RPMI+s) (AID 1963881); details: Potency: viability; further: nearly all actives have a fitted effect of over 35% in size; further: potency means the concentration at half of the fitted maximal effect;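 on viability: series mostly up to about 46 µM; 100% = DMSO wells and 0% = empty wells without cells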
Method in brief: as §1

[7] = Quantitative highthroughput screen to assess conditional lethalithy of SEM cells grown in Human Plasma-Like Medium with dialyzed fetal bovine serum (HPLM+ds) (AID 1963882); further: nearly all actives have a fitted effect of over 35% in size; further: potency means the concentration at half of the fitted maximal effect; on viability: series mostly up to about 46 µM
Method in brief: as §1

[8] = Quantitative highthroughput screen to assess conditional lethalithy of SEM cells grown in RPMI1640 with unreated serum (RPMI+s) (AID 1963883)
Method in brief: as §1

[9] = Quantitative highthroughput screen to assess conditional lethalithy of SEM cells grown in RPMI1640 with dialyzed fetal bovine serum (RPMI+ds) (AID 1963884); further: nearly all actives have a fitted effect of over 35% in size; further: potency means the concentration at half of the fitted maximal effect;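 on viability: series mostly up to about 46 µM; 100% = DMSO control wells and 0% = empty wells without cells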
Method in brief: as §1

[10] = Cellular viability qHTS for adrenocortical cancer (ACC) cell line NCI-H295R (AID 1963990); further: nearly all actives have a fitted effect of over 60% in size; further: potency means the concentration at half of the fitted maximal effect
Method in brief: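 CellTiter-Glo ATP luminescence, read 48 h after compound addition, measured viability of NCI-H295R adrenocortical cells grown serum-free with ITS. Final concentrations spanned up to 46 uM. Data normalized to DMSO and doxorubicin, fitted for IC50 and maximal response.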

[11] = Cellular viability qHTS for adrenocortical cancer (ACC) cell line SW-13 (AID 1963989); details: SW-13 ACC cells viability, CellTiter-Glo, 48 h; activity (max response): hits give low values; further: nearly all actives have a fitted effect of over 65% in size; further: potency means the concentration at half of the fitted maximal effect;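 on activity (max response): cells grown in serum-free medium with ITS supplement; on the % scale 0 is the no-effect control and ±100 the full control effect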
Method in brief: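 Viability was read as CellTiter-Glo luminescence after 48 h compound treatment (up to 46 uM final) of SW-13 cells grown serum-free; titration curves were fit with a four-parameter logistic model to give IC50 and efficacy.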

Cc1c(Cn2c(C)nc3c(C(=O)O)cc(N4CCOCC4)cc32)cccc1C(F)(F)F
active: Potency [3] 26.4 µM
inactive: Potency [1] | Potency [2] | Potency [4] | Potency [5] | Potency [6] | Potency [7] | Potency [8] | Potency [9] | Potency [10]

CN(C)c1ccc2nc3ccc(=[N+](C)C)cc-3sc2c1
active: Potency [1] 8.33 µM | Potency [2] 6.62 µM | Potency [3] 8.33 µM | Potency [4] 5.26 µM | Potency [5] 7.43 µM | Potency [6] 5.9 µM | Potency [7] 9.35 µM | Potency [11] 7.08 µM and 4.11 µM | Potency [10] 8.91 µM and 8.2 µM

COc1ccc2cc([S+]([O-])Cc3ncc(C)c(OC)c3C)nc2c1
active: Potency [9] 0.935 µM
inactive: Potency [1] | Potency [2] | Potency [3] | Potency [4] | Potency [5] | Potency [6] | Potency [8]

CC[C@@H]1C=C(C)C[C@H](C)C[C@H](OC)[C@H]2O[C@@](O)(C(=O)C(=O)N3CCCC[C@@H]3C(=O)O[C@H](C(C)=C[C@@H]3CC[C@H](Cl)[C@H](OC)C3)[C@H](C)[C@@H](O)CC1=O)[C@H](C)C[C@H]2OC
active: Potency [9] 1.48 µM
inactive: Potency [1] | Potency [2] | Potency [3] | Potency [4] | Potency [5] | Potency [6] | Potency [8]

CN1CCC(=C2c3ccccc3C=Cc3ccccc32)CC1
inactive: Potency [1] | Potency [2] | Potency [3] | Potency [4] | Potency [5] | Potency [6] | Potency [7] | Potency [8]
active: Potency [11] 25.1 µM | Potency [10] 3.98 µM

O=C1NC(=O)C(=Cc2ccc(-c3ccc(F)cc3)o2)S1
inactive: Potency [1] | Potency [2] | Potency [3] | Potency [4] | Potency [5] | Potency [6] | Potency [8] | Potency [9]

C=C1C[C@@]2(O)O[C@@]3(C[C@H]2C(C)C)[C@H](C)CC[C@H]13
inactive: Potency [1] | Potency [2] | Potency [3] | Potency [4] | Potency [5] | Potency [6] | Potency [7] | Potency [9]

CC1=C(CC(=O)O)c2cc(F)ccc2C1=Cc1ccc(S(C)=O)cc1 (centres undefined)
inactive: Potency [1] | Potency [2] | Potency [3] | Potency [4] | Potency [5] | Potency [6] | Potency [7] | Potency [8] | activity (max response) [11] 10.2% | Potency [10]

OCCn1cc(-c2ccc3c(c2)CCC3=NO)c(-c2ccncc2)n1
inactive: Potency [1] | Potency [2] | Potency [3] | Potency [4] | Potency [5] | Potency [6] | Potency [7] | Potency [9]

NC(=O)c1ccc(I)c([N+](=O)[O-])c1
inactive: Potency [1] | Potency [2] | Potency [3] | Potency [4] | Potency [5] | Potency [6] | Potency [7] | Potency [9] | activity (max response) [11] 11.3% | Potency [10]
